Tau ThT inhib = blocks human tau fibril formation measured by thioflavin T | P10636 | recombinant tau K18 P301L, heparin-induced fibrillization, ThT fluorescence | Potency, µM (series often up to 57.4 µM), inactives show top-dose activity, negative = inhibition, most hits filed as inhibitors | actives 2.1% (n = 270,000); further: potency means the concentration at half of the fitted maximal effect; nearly all actives have a fitted effect of over 55% in size
Target sequence (P10636 561-689 P618L limits assumed): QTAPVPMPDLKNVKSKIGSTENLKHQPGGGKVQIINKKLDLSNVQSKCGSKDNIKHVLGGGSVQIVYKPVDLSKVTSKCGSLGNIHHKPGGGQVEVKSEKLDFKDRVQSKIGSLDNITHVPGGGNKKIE
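Recombinant human tau K18 fragment […] carrying P301L, 15 uM unlabeled plus 0.24 uM Alexa 594-labeled, was fibrillized with 20 uM heparin in 100 mM sodium acetate pH 7 for 6 hr at 37 C; 30 uM ThT fluorescence read after 1 hr.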
Sfp PPTase inh = inhibitors of Bacillus subtilis Sfp phosphopantetheinyl transferase. actives 3.5% (n = 310,000). AID 1490. Potency, µM, for the others: largest response in the series, negative = inhibition, most hits filed as inhibitors. Q9F4F7. Biochemical Sfp PPTase activity, qHTS;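 further: the enzyme is Sfp with the accession as filed and its product quenches rhodamine fluorescence; potency means the concentration at half of the fitted maximal effect; 0% = enzyme reaction without inhibitor and -100% = no enzyme wells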
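Buffer: 50 mM Hepes-Na pH 7.6, 10 mM MgCl2, 0.01% Nonidet P-40, 0.01% BSA. Enzyme 15 nM, pre-exposed to compound 15 min; substrates then added and fluorescence change tracked over 30 min.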
FBPA coupling cs = inhibits coupling enzyme system, counter-screen for aldolase hits; coupling enzyme system counterscreen, AmpLite Red fluorescence; activity change, negative = inhibition, % at 58.2 µM, hits read low; actives 0.67% (n = 290,000); AID 2472; in the data active means activity change below about -30%
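First, compound is pin-transferred into glyceraldehyde-3-phosphate coupling-enzyme reagent at 57.5 uM final and held 10 min at RT. Next, substrate, coupling system and AmpLite Red are added. After 20 min RT, fluorescence (525/598 nm) is read.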
Tau fibril FP = tau fibrillization inhibition (FP) | Potency, µM (top dose mostly 57.7 µM), for the others: top-dose activity, negative = inhibition, most hits filed as inhibitors | K18 P301L tau heparin fibrillization, Alexa594 FP, 6 h | AID 1468 | actives 0.39% (n = 280,000); further: potency means the concentration at half of the fitted maximal effect; nearly all actives have a fitted effect of over 55% in size
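Human K18 P301L fragment (15 uM unlabeled plus 0.24 uM Alexa 594-labeled) in 100 mM sodium acetate pH 7 with compound, aggregation induced by 20 uM heparin for 6 hr at 37 C. ThT (30 uM) added for 1 hr, then Alexa 594 FP read.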
Tau fluor cs = counter-screen for tau fibril formation inhibitors; tau K18 P301L (four-repeat tau fragment) Alexa594 fluorescence, heparin fibrillization; Potency, µM (titrated, usually from 57.7 µM), inactives show at the highest dose activity change, negative = decrease; actives 0.93% (n = 280,000); AID 1463; further: potency means the concentration at half of the fitted maximal effect; nearly all actives have a fitted effect of over 55% in size
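Human K18 P301L tau (15 uM unlabeled plus 0.24 uM Alexa 594-labeled, final) in 100 mM sodium acetate pH 7 was mixed with compound and 20 uM heparin and incubated 6 hr at 37 C.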
An asterisk follows results filed as active; ? = inconclusive; · = no result shown; [ ] = dose if it differs, or a comment. An excerpt weighted towards active compounds, which were near 5.2% of everything screened. Unless noted, the call rests on the fitted dose curve; in most records, active means well fitted curve in the direction sought with a large enough effect; inconclusive means small, poorly fitted or top-dose-only effect, or another doubt; inactive means no such curve, though single readings can be large; an effect the other way counts as inactive or inconclusive. Unless noted, on the % scale 0 is the no-effect control and ±100 the full control effect.

SMILES | Tau ThT inhib | Sfp PPTase inh | FBPA coupling cs | Tau fibril FP | Tau fluor cs
CNc1cc([N+](=O)[O-])ccc1N/C=C/C(=O)c1cccs1 | 16µM* | 8% | -1 | 10% | ?
COc1cc(C)ccc1OCCSc1nc2ccc(NC(=O)c3cccs3)cc2s1 | 1% | · | · | 10µM* | 5µM*[quencher]
NNc1nc(-c2ccccc2Cl)nc2sc3c(c12)CCCC3 | ? | 50µM* | 1 | 5% | -23%
Cn1nnnc1SCCCNCc1cc(Br)ccc1OCc1ccccc1F | -10% | · | · | -13% | -20%
Cc1cc(C)cc(OCC(=O)Nc2ccc(N3CCCC3)cc2)c1 | ? | 56µM* | -2 | 10% | ?
c1ccc(Nc2nnc(SCc3cccc4ccccc34)s2)cc1 | -10% | -10% | 1 | -10% | 16µM*[quencher]
CSc1nnc(-c2cc3c(s2)-c2ccccc2CC3)o1 | ? | 18µM* | 1 | -2% | -25%
COc1ccc(N=Cc2[nH]c3ccccc3c2O)cc1 | 18µM* | -99% | -38* | ? | -27%
Cc1cc2c(cc1S(=O)(=O)CCC(=O)N1CCN(c3ccccc3)CC1)OCC(=O)N2 | ? | · | · | 8% | -14%
O=C1ON=C(c2ccccc2)/C1=C\c1ccco1 | ? | 14µM* | 0 | -8% | -16%
COc1ccc(C(=O)c2c(C)oc3ccc(O)c(CN4CCOCC4)c23)cc1 | -9% | 56µM* | -11 | -12% | -18%
COc1cccc(-n2nnc3c(=O)n(Cc4ccc(Br)cc4)cnc32)c1 | 4% | 35µM* | 1 | ? | -18%
CCOC(=O)c1c(NC(C)=O)sc2c(O)c(Br)cc(Br)c12 | ? | 35µM* | -28 | -1% | -29%
C=CCn1c(SCC(=O)NCC2CCCO2)nc2scc(-c3ccco3)c2c1=O (stereo not drawn) | ? | -97% | 1 | -12% | -5%
O=C(NCc1nc(-c2ccc(C(F)(F)F)cc2)no1)Nc1cc(Cl)cc(Cl)c1 | · | 25% | -5 | 16µM* | ?
O=C(Nc1ccc2c(c1)nc1n2CCN(C2CCCCC2)C1)c1ccco1 | ? | 79µM* | -19 | -13% | -11%
CN1CCC2(CC1)N=C(c1ccc(F)cc1)C(=S)N2C(=O)c1ccc(C(C)(C)C)cc1 | ? | 50µM* | -2 | -3% | -8%
Cc1cc(C(=O)CSc2nncs2)c(C)n1-c1c(C)n(C)n(-c2ccccc2)c1=O | -6% | -8% | 0 | 2% | -1%
O=c1[nH]cnc2c1nc(Cl)n2C1OC(CO)C(O)C1O (stereo not drawn) | -3% | 3% | 4 | 3% | 4%
COc1cccc(CN2CCN(C(=O)c3ccc(-c4ccccc4)cc3)CC2)c1 | ? | -16% | -1 | 14% | -10%
O=C(O)CN1C(=O)/C(=C2\SC(=S)N(C(Cc3ccccc3)C(=O)O)C2=O)c2ccccc21 (stereo not drawn) | · | 7% | 2 | · | ·
N#C/C(=C\c1ccc(O)c(O)c1)C(=O)Nc1ccccc1 | 13µM* | -17% | -3 | 13% | ?
COc1ccc(-c2noc(N3CCC(C(=O)Nc4ccc(C)c(F)c4)CC3)n2)cc1OC | -19% | · | · | -16% | -29%
c1ccc(-n2c(SCc3ccncc3)nnc2-c2ccco2)cc1 | -2% | 28µM* | 2 | 4% | -1%
CC1Cc2ccccc2N1c1nc(C2CC2)nc2c1nnn2Cc1ccccc1 (stereo not drawn) | -4% | -7% | 1 | -1% | -5%
SMILES | Tau ThT inhib | Sfp PPTase inh | FBPA coupling cs | Tau fibril FP | Tau fluor cs
CN1C/C(=C/c2ccc(B(O)O)cc2)C(=O)/C(=C/c2ccc(B(O)O)cc2)C1 | · | ? | -1 | · | ·
O=C(CN1CCCc2ccccc21)N/N=C/c1c(O)ccc2ccccc12 | ? | 6% | 1 | 15% | 14µM*[quencher]
O=C1NN(c2ccc(Br)cc2)C(=O)/C1=C\c1ccc(O)cc1O | · | 14% | 3 | · | ·
CCCn1c(O)c(/C=C2\C=NN=C2c2ccccc2)sc1=S | -13% | -22% | -1 | 18µM* | ?
c1csc(-c2ccnc3ncnn23)c1 | 0% | 16% | -1 | 3% | 7%
CCNc1ncc2nc(CCc3ccccc3)c(=O)n(C[C@H]3CCCO3)c2n1 | · | 0% | 2 | · | ·
CCn1c(=S)ccc2ccc(OC)cc21 | ? | 13% | 2 | -1% | 0%
CC(=O)C1=C(C)NC(SCC(=O)c2ccccc2)=C(C#N)C1CC(C)C (stereo not drawn) | -18% | 20µM* | -4 | -8% | -19%
Cc1cccc(C(=O)NCC(=O)OCc2cc(=O)n3nc(C)sc3n2)c1 | -10% | · | · | 7% | -2%
CCCCC/C=C\C/C=C\C/C=C\C/C=C\CCCCCC(=O)NCCc1ccc(O)c(O)c1 | -17% | -22% | 4 | 17% | -22%
COc1ccccc1NC(=O)C1CCN(S(=O)(=O)c2ccc3c(c2)oc(=O)n3C)CC1 | 10% | · | · | -8% | -5%
CNc1nc(-c2c[nH]c3ccccc23)cs1 | 25µM* | 56µM* | -5 | ? | 28µM*[quencher]
COc1ccc(Br)cc1/C=N/NC(=O)CNC(=O)C1COc2ccccc2O1 (stereo not drawn) | · | 4% | -41* | · | ·
COc1ccc(/C(N)=N/OC(=O)Cc2cccs2)cc1OC | ? | 79µM* | -4 | 3% | -20%
CCOc1ccccc1NC(=O)C(=O)N/N=C/c1ccc([N+](=O)[O-])cc1 | -15% | 11% | 0 | -6% | -18%
Cc1ccc(OCCSCc2nnc(NC(=O)Nc3cccc(Cl)c3)s2)cc1 | 10% | 19% | 1 | 16µM* | ?
CCOC(=O)c1sc(=S)n(-c2ccc(Cl)cc2)c1SC | 0% | -11% | -3 | 0% | -13%
O=S1(=O)C[C@@H](N2CCOCC2)[C@H](N2CCOCC2)C1 | -13% | 71µM* | -9 | 9% | -8%
O=c1[nH]cnc2nc[nH]c12 | 8% | 79µM* | 1 | -1% | 4%
O=C(Cn1c2ncccc2c(=O)n1-c1ccccc1)Nc1cccc(C(F)(F)F)c1 | -5% | · | · | -6% | -6%
O=C(CN1CCN(c2ccc(O)cc2)CC1)Nc1cc(S(=O)(=O)N2CCCC2)ccc1Cl | ? | 45µM* | -5 | -2% | ?
O=C(C1CCCCC1)N(Cc1cccnc1)c1nc2c(F)cccc2s1 | -9% | · | · | 1% | -6%
O=C(CSc1oc(-c2cccs2)nc1S(=O)(=O)c1ccccc1)NC1CCCCC1 | ? | 40µM* | 2 | -3% | ?
COc1ccc(-c2cnc(C)o2)cc1S(=O)(=O)Nc1ccc(F)cc1F | -2% | · | · | -7% | -10%
CCOc1cccc(C(=O)NCc2ccccc2)c1 | 2% | 13% | 3 | -2% | -5%
COC(=O)Cn1c(=O)c2c(nc3n2CCN3c2ccc(F)cc2)n(C)c1=O | -5% | · | · | -4% | -9%
N#Cc1cccc(CS(=O)(=O)c2nnnn2C2CCCCC2)c1 | -7% | -15% | -1 | -5% | -1%
O=C(CCCSc1ccccc1)Nc1nc(-c2ccco2)c(-c2ccco2)s1 | ? | 16µM* | 0 | 1% | ?

Screening data as filed in PubChem.
